Inconclusive results are not listed. Active and inactive are the calls of the source. Unless noted, calls come from the whole dose curve; as a rule, active = well fitted curve in the direction sought with a large enough effect in the repeat runs; inconclusive = weak or mixed curves; inactive = no such curve, though single readings can be large; an effect the other way counts as inactive or inconclusive.
Experiments:
[1] = target: Estrogen receptor beta (Homo sapiens) (UniProt Q92731); assay: qHTS assay to identify small molecule agonists of the estrogen receptor beta (ER-beta) signaling pathway (AID 1259377; active = well fitted activation curve with a large enough effect in the signal ratio in the repeat runs, not every such curve was filed as active; the % refers to the signal ratio)
Sequence of Estrogen receptor beta (Homo sapiens) (Q92731 whole entry, looked up): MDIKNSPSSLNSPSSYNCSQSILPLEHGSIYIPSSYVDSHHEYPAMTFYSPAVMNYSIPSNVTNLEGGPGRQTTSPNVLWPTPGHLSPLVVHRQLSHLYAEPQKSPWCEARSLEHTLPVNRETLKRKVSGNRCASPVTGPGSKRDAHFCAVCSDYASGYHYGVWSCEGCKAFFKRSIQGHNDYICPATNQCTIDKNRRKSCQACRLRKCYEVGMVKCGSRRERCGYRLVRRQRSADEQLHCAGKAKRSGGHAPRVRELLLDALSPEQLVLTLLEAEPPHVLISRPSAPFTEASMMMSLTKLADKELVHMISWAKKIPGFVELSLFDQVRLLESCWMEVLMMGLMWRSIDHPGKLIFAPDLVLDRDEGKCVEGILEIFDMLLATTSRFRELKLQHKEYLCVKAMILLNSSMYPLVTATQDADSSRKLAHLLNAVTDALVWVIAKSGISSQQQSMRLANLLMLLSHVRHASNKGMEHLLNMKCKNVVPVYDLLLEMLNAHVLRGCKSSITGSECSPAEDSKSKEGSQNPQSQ
Summary of the method: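 Measured by fluorescence intensity from a B/G FRET beta-lactamase substrate (2 h, room temperature) in ER-beta-UAS-bla HEK293T cells treated with DMSO-dissolved compounds for 16 hr at 37C and 5% CO2.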

[2] = target: Estrogen receptor beta (Homo sapiens) (UniProt Q92731); assay: qHTS assay to identify small molecule antagonists of the estrogen receptor beta (ER-beta) signaling pathway (AID 1259378; active = well fitted inhibition curve with a large enough effect in the signal ratio in the repeat runs, not every such curve was filed as active; the % refers to the signal ratio)
Summary of the method: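 ER-beta-UAS-bla HEK293T cells in 2% charcoal-stripped FBS medium treated with compound plus 1nM final 17-beta-estradiol for 16 hr at 37C. Beta-lactamase reporter read by FRET substrate fluorescence after 2 hours at room temperature.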

[3] = qHTS assay to identify small molecule agonists of the androgen receptor (AR) signaling pathway in the presence of an antagonist - cell viability counter screen (AID 1259379); note: nearly all actives have a fitted effect of over 25% in size; note: potency is the fitted concentration of half-maximal effect;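 for activity change, negative = cytotoxicity: MDA-kb2 human breast cancer cells carrying an MMTV luciferase reporter; series mostly up to about 92 µM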
Summary of the method: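 Cells: MDA-kb2 (MMTV-luc, AR and GR elements), 3,000/well, 5 hr settle. Added: nilutamide 3.0uM final, then compounds (15 conc.). Incubation: 16 hr, 37C, no CO2. Read-out: CellTiter-Fluor, 1 hr, fluorescence.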

[4] = qHTS assay to identify small molecule agonists of the estrogen receptor beta (ER-beta) signaling pathway - cell viability counter screen (AID 1259380); note: nearly all actives have a fitted effect of over 30% in size
Summary of the method: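 HEK293T ER-beta-UAS-bla; 2% CS-FBS; 6 hr pre-plate, 16 hr cpd at 37C/5% CO2; LiveBLAzer read first, then CellTiter-Glo 30 min RT, luminescence.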

[5] = qHTS assay to identify small molecule antagonists of the estrogen receptor beta (ER-beta) signaling pathway - cell viability counter screen (AID 1259382); note: series mostly up to about 92 µM; nearly all actives have a fitted effect of over 55% in size
Summary of the method: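 Cells: ER-beta-UAS-bla HEK293T, 2,000/well, 2% CS-FBS, 6 hr settle. Cpd + E2 (1nM final), 16 hr, 37C/5% CO2. Bla FRET substrate 2 hr RT, then CellTiter-Glo 30 min RT, luminescence.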

[6] = target: Progesterone receptor (Homo sapiens) (UniProt P06401); assay: qHTS assay to identify small molecule agonists of the progesterone receptor (PR) signaling pathway (AID 1346784; calls by dose curve; note: nearly all actives have a fitted effect of over 30% in size)
Sequence of Progesterone receptor (Homo sapiens) (P06401 whole entry, looked up): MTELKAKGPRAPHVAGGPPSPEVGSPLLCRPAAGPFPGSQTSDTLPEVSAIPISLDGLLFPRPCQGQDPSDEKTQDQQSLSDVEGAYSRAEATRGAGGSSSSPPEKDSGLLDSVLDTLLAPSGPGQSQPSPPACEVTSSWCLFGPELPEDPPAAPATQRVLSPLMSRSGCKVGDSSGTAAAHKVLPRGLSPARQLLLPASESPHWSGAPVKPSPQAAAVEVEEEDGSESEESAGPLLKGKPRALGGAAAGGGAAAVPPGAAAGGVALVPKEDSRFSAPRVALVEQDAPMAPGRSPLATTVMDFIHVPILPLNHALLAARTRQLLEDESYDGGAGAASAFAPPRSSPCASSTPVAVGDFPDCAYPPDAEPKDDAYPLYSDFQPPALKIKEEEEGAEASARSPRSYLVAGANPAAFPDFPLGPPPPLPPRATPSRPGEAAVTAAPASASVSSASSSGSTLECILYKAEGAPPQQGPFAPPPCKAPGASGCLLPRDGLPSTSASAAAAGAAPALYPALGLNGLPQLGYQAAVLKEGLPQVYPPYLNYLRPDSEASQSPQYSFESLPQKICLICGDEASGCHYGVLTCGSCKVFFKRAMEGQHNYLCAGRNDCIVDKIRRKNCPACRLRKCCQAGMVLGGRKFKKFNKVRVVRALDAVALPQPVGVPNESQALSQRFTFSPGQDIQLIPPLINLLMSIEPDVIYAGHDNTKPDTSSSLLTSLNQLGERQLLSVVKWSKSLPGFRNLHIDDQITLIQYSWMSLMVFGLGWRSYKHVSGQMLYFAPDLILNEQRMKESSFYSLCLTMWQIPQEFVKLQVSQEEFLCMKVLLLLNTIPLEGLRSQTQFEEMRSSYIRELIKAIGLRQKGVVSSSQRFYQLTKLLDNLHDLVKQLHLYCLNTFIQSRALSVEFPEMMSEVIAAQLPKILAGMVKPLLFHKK
Summary of the method: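 The screen uses PR-UAS-bla HEK 293T cells in charcoal-stripped serum (2%). Compounds are applied for 16 hr at 37C after a 6 hr pre-incubation, and reporter activity is detected with a FRET beta-lactamase substrate after 2 hr at room temperature.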

[7] = target: Progesterone receptor (Homo sapiens) (UniProt P06401); assay: qHTS assay to identify small molecule antagonists of the progesterone receptor (PR) signaling pathway (AID 1346795; active = well fitted inhibition curve with a large enough effect in the signal ratio in the repeat runs, not every such curve was filed as active; the % refers to the signal ratio; note: potency is the fitted concentration of half-maximal effect)
Summary of the method: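 After 6 hr plating at 37C in 2% stripped-serum medium, PR-UAS-bla HEK293T cells got compounds, then 1 nM R5020. Sixteen hours later, LiveBLAzer substrate was applied for 2 hr at room temperature and fluorescence was recorded.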

[8] = qHTS assay to identify small molecule antagonists of the progesterone receptor (PR) signaling pathway - cell viability counter screen (AID 1346798); note: series mostly up to about 92 µM; nearly all actives have a fitted effect of over 50% in size
Summary of the method: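 Viability was determined by ATP-based luminescence (CellTiter-Glo) in PR-UAS-bla HEK293T cells cultured in 2% charcoal-stripped serum and incubated 16 hr with compounds under R5020 stimulation.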

[9] = qHTS assay to identify small molecule agonists of the progesterone receptor (PR) signaling pathway - cell viability counter screen (AID 1346799; calls by dose curve; note: nearly all actives have a fitted effect of over 45% in size)
Summary of the method: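 Viability was scored by ATP luminescence (CellTiter-Glo, 30 min, room temperature) in the same wells used for the reporter readout, after 16 hr compound exposure of PR-UAS-bla HEK293T cells.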

[10] = qHTS assay to identify small molecule antagonists of the TGF-beta/Smad signaling pathway - cell viability counter screen (AID 1346824); note: nearly all actives have a fitted effect of over 50% in size
Summary of the method: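 SBE-bla HEK 293T cells, incubated overnight, then compound plus 0.25 ng/mL TGF-beta1 (stock added) for 5 hr at 37 C. Viability was read in the same wells by CellTiter-Glo luminescence after 30 min at room temperature.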

[11] = qHTS assay to identify small molecule agonists of the TGF-beta/Smad signaling pathway - cell viability counter screen (AID 1346829); note: top concentration of the series differs between compounds; nearly all actives have a fitted effect of over 45% in size
Summary of the method: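 Same-well cytotoxicity: CellTiter-Glo added after the 2 hr room-temperature beta-lactamase substrate step, luminescence measured 30 min later; cells had 5 hr of compound at 37 C.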

[12] = qHTS assay to identify small molecule agonists of the TGF-beta/Smad signaling pathway (AID 1346859; active = well fitted activation curve with a large enough effect in the signal ratio in the repeat runs, not every such curve was filed as active; the % refers to the signal ratio; note: series mostly up to about 77 µM)
Summary of the method: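 Dual-wavelength fluorescence (460/530 nm emission) quantified beta-lactamase expression under the Smad binding element in HEK 293T cells following 5 hr compound treatment at 37 C.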

[13] = target: Thyrotropin-releasing hormone receptor (Homo sapiens) (UniProt P34981); assay: qHTS assay to identify small molecule antagonists of the thyrotropin-releasing hormone receptor (TRHR) signaling pathway (AID 1346877; active = well fitted inhibition curve with a large enough effect in the repeat runs, not every such curve was filed as active; note: series mostly up to about 51 µM)
Sequence of Thyrotropin-releasing hormone receptor (Homo sapiens) (P34981 whole entry, looked up): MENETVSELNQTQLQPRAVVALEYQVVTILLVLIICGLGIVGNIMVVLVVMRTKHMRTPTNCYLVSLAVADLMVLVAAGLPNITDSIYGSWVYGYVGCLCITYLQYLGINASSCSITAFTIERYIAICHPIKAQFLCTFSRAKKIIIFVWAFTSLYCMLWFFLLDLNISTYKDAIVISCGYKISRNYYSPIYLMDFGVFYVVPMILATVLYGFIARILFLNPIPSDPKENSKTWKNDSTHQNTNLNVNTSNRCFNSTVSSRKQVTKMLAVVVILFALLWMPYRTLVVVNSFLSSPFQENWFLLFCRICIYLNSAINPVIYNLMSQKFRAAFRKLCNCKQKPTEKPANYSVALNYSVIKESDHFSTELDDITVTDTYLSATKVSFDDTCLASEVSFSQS
Summary of the method: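 Intracellular calcium fluorescence, read kinetically every second over 3 min, reports TRH-evoked signalling in HEK293 cells carrying TRHR. Test compounds were added 5 min ahead of a 1 nM TRH challenge.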

[14] = target: Thyrotropin-releasing hormone receptor (Homo sapiens) (UniProt P34981); assay: qHTS assay to identify small molecule agonists of the thyrotropin-releasing hormone receptor (TRHR) signaling pathway (AID 1346891; calls by dose curve;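 note: HEK293 cells expressing TRHR with calcium dye readout; series mostly up to about 58 µM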)
Summary of the method: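 Kinetic fluorescence (3 min, 1 s intervals) reported intracellular calcium after compound transfer onto TRHR-Hek293 cells pre-loaded with dye for 2 h at 37 °C.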

[15] = target: Estrogen receptor (Homo sapiens) (UniProt P03372); assay: qHTS assay to identify small molecule agonists of the estrogen receptor alpha (ER-alpha) signaling pathway in the presence of an antagonist (AID 1259383; calls by dose curve; note: top concentration of the series differs between compounds; nearly all actives have a fitted effect of over 15% in size)
Sequence of Estrogen receptor (Homo sapiens) (P03372 whole entry, looked up): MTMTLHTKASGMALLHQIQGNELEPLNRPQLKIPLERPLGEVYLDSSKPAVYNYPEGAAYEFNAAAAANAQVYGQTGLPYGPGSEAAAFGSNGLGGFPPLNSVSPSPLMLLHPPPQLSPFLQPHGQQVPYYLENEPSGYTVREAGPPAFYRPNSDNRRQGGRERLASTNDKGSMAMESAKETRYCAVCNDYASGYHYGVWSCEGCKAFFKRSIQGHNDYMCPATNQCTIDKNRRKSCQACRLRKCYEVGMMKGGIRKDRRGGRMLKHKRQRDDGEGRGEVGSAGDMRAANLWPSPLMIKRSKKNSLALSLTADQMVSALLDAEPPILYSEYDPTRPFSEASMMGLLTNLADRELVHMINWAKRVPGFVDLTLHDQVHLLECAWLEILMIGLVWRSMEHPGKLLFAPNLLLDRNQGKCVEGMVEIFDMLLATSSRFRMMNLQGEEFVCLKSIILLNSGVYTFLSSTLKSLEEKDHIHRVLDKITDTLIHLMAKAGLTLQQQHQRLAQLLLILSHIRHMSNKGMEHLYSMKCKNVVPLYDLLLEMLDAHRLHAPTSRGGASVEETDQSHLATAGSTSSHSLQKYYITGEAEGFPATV
Summary of the method: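 VM7Luc4E2, endog. ER-alpha + 4×ERE-luc; charcoal-stripped FBS, phenol red-free, 5 d; 24hr plating; +10.0nM ICI-182,780 (final); cpds 15 conc, 22hr, 37C/5% CO2; ONE-Glo luminescence.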

[16] = qHTS assay to identify small molecule agonists or antagonists of the thyroid stimulating hormone receptor (TSHR) signaling pathway - wild type cell line counter screen (AID 1259384; calls by dose curve)
Summary of the method: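 Wild-type Hek293 cells, 800/well, 18 h at 37C, then compound with Ro20-1724 for 30 min RT. cAMP by HTRF (cAMP-d2/anti-cAMP cryptate), 1 h RT, fluorescence read. 15 concentrations, triplicates.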

[17] = target: Thyrotropin receptor (Homo sapiens) (UniProt P16473); assay: qHTS assay to identify small molecule antagonists of the thyroid stimulating hormone receptor (TSHR) signaling pathway (AID 1259385; calls by dose curve; note: nearly all actives have a fitted effect of over 20% in size)
Sequence of Thyrotropin receptor (Homo sapiens) (P16473 whole entry, looked up): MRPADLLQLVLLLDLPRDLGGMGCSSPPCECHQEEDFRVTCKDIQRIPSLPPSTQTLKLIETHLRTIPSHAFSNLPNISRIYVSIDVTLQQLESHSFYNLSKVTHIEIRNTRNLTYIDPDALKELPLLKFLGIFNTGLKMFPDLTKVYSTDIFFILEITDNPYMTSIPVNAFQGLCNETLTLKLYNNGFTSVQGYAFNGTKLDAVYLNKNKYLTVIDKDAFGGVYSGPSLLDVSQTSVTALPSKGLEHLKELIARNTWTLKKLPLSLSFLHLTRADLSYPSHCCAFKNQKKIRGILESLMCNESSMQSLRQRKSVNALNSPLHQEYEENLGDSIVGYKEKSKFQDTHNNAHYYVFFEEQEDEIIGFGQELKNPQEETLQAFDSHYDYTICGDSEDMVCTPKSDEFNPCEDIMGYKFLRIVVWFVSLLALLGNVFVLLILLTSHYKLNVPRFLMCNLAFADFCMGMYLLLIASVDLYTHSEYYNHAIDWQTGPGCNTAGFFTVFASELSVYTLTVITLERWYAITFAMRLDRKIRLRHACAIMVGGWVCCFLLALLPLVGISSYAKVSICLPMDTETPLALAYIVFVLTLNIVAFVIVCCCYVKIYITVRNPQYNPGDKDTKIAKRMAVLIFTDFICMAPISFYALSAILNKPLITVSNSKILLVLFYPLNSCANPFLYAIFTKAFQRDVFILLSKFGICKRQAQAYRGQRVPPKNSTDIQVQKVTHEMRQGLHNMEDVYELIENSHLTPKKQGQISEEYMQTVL
Summary of the method: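 TSHR-HEK293 cells (800/well) plated 18 h, then compounds with Ro20-1724 and TSH at 1.5 ng/mL final, 30 min at room temperature. cAMP quantified by HTRF (cAMP-d2/anti-cAMP-cryptate, 1 h); 15 concentrations in triplicate.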

[18] = qHTS assay to identify small molecule agonists of the estrogen receptor alpha (ER-alpha) signaling pathway in the presence of an antagonist - cell viability counter screen (AID 1259386);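 note: cells exposed to compounds for 22 h at 37 °C before the viability read; nearly all actives have a fitted effect of over 30% in size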; note: potency is the fitted concentration of half-maximal effect; for activity change, negative = cytotoxicity: series mostly up to about 92 µM
Summary of the method: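 VM7Luc4E2, stripped-serum pre-culture 5 d; 24hr plating; +ICI-182,780 10.0nM final; cpds 15 conc, 22hr, 37C/5% CO2; CellTiter-Fluor added at 21hr, fluorescence 1hr later.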

[19] = target: Androgen receptor (Homo sapiens) (UniProt P10275); assay: qHTS assay to identify small molecule agonists of the androgen receptor (AR) signaling pathway in the presence of an antagonist (AID 1259381; calls by dose curve; note: nearly all actives have a fitted effect of over 15% in size)
Sequence of Androgen receptor (Homo sapiens) (P10275 whole entry, looked up): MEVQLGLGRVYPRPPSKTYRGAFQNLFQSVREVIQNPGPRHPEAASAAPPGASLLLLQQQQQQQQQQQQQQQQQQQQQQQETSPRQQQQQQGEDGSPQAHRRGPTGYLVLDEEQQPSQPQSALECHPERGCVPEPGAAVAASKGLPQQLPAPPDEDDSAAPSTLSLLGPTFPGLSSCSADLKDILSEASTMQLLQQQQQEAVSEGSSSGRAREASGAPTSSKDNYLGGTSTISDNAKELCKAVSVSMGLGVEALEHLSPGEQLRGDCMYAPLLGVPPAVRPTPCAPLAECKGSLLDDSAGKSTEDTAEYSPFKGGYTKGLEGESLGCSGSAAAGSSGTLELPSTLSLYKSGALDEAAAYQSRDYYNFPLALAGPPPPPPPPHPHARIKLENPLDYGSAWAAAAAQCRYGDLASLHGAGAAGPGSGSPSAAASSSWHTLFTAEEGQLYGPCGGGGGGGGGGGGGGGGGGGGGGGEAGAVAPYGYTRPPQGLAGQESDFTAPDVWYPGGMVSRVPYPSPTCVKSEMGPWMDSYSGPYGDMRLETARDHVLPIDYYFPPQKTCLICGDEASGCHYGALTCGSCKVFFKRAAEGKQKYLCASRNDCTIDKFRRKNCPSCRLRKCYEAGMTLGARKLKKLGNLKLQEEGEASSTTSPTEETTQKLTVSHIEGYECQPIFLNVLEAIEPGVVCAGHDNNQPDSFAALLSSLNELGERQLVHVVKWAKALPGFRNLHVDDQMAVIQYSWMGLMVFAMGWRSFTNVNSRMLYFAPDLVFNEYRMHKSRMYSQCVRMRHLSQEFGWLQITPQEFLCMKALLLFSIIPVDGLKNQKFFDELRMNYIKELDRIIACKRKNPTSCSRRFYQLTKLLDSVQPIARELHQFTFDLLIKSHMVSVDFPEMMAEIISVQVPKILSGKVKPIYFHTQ
Summary of the method: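 MDA-kb2 cells, 3,000/well, rested 5hr at 37C/0% CO2 → nilutamide 3.0uM final or buffer → compounds, 15 conc. → 16hr at 37C → ONE-Glo, 30min RT → luminescence.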
% is set by controls: 0 for no effect and ±100 for the full control effect.

O=C(/C=C/c1ccc(O)c(O)c1)O[C@@H](C(=O)O)[C@@H](OC(=O)/C=C/c1ccc(O)c(O)c1)C(=O)O
inactive: Potency [1] | Potency [2] | Potency [3] | Potency [4] | Potency [5] | Potency [6] | Potency [7] | Potency [8] | Potency [9] | Potency [10] | Potency [11] | Potency [12] | Potency [13] | outcome [14]

CC[N+](CC)(CC)CCOc1ccc(/C=C/c2ccccc2)cc1
active: Potency [3] 9.44 µM
inactive: Potency [1] | Potency [5] | Potency [15] | outcome [16] | Potency [17] | Potency [18] | Potency [6] | Potency [8] | Potency [10] | Potency [11] | Potency [12] | Potency [13] | outcome [14]

C=CCn1c(=O)n(CC=C)c(=O)n(CC=C)c1=O
inactive: Potency [2] | Potency [3] | Potency [4] | Potency [5] | outcome [16] | Potency [17] | Potency [7] | Potency [8] | Potency [9] | Potency [11] | Potency [12] | Potency [13] | outcome [14]

CN1CCN2c3ccccc3Cc3ccccc3C2C1 (centres undefined)
inactive: Potency [1] | Potency [3] | outcome [19] | Potency [15] | outcome [16] | Potency [17] | Potency [8] | Potency [9] | Potency [10] | Potency [11] | Potency [12] | Potency [13] | outcome [14]

OC/C=C/CO
inactive: Potency [2] | Potency [3] | Potency [4] | Potency [5] | Potency [15] | outcome [16] | Potency [17] | Potency [18] | Potency [6] | Potency [7] | Potency [8] | Potency [10] | Potency [12] | Potency [13] | outcome [14]

CC1=Nc2ccccc2C1(C)C
active: Potency [7] 30.7 µM
inactive: Potency [1] | Potency [4] | Potency [5] | outcome [16] | Potency [17] | Potency [18] | Potency [6] | Potency [10] | Potency [11] | Potency [12] | Potency [13] | outcome [14]

Cc1cc(-c2ccc(N=Nc3cc(S(=O)(=O)O)c4ccccc4c3N)c(C)c2)ccc1N=Nc1cc(S(=O)(=O)O)c2ccccc2c1N
inactive: Potency [1] | Potency [2] | Potency [5] | Potency [15] | outcome [16] | Potency [17] | Potency [7] | Potency [8] | Potency [10] | Potency [11] | Potency [13] | outcome [14]
active: Potency [3] 3.88 µM | Potency [18] 30.8 µM

CC(C)Cn1cnc2c(N)nc3ccccc3c21
inactive: activity, negative = inhibition [2] 5.3% [at 19 µM] | activity change, negative = cytotoxicity [3] -7.59% [at 19 µM] | activity change, negative = cytotoxicity [4] 0.961% [at 19 µM] | activation [19] -5.94% [at 19 µM] | activity change, negative = cytotoxicity [5] -2.67% [at 19 µM] | activation [15] -0.124% [at 19 µM] | cAMP activity change [16] -0.409% [at 18.9 µM] | activity change, negative = inhibition [17] 2.37% [at 19 µM] | activity change, negative = cytotoxicity [18] -6.27% [at 19 µM] | activity change, negative = inhibition [7] 5.77% [at 18.9 µM] | activity change, negative = cytotoxicity [8] 10.2% [at 18.9 µM] | activity change, negative = cytotoxicity [9] 13.4% [at 19 µM] | viability change, negative = cytotoxic [10] 1.27% [at 15.8 µM] | activity change, negative = cytotoxicity [11] 6.14% [at 15.8 µM] | activation [12] -1.86% [at 15.8 µM]

O=[N+]([O-])c1ccc(O)cc1C(F)(F)F
inactive: Potency [1] | Potency [4] | Potency [5] | outcome [16] | Potency [17] | Potency [6] | Potency [8] | Potency [10] | Potency [11] | Potency [12] | Potency [13] | outcome [14]
active: Potency [3] 30.6 µM | Potency [18] 27.3 µM

Clc1nnc(Cl)c2ccccc12
inactive: Potency [4] | Potency [5] | Potency [15] | Potency [18] | Potency [6] | Potency [8] | Potency [9] | Potency [11] | Potency [12] | Potency [13]
active: Potency [3] 15.3 µM

Cc1c(C)c([N+](=O)[O-])c(C(C)(C)C)c([N+](=O)[O-])c1C
inactive: Potency [3] | Potency [4] | Potency [5] | Potency [15] | outcome [16] | Potency [17] | Potency [18] | Potency [8] | Potency [9] | Potency [11] | Potency [12] | Potency [13] | outcome [14]

Source: PubChem BioAssay (Tox21)
